According to PubChem BioAssay (NCI):
The panel holds about 83,000 compounds, 20% with a hit somewhere; the sample as a whole holds those more often.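 Activity criterion: percent growth below 10, measured after cells in 96-well plates were exposed to a single compound concentration for 48 hours.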 The source made the active and inactive calls.

test system: HL-60(TB) leukemia; test: NCI-60 one-dose screen, 48 h (100 = growth as untreated, 0 = no growth, -100 = all killed); conditions: 10 µM unless noted

Q: With `Cc1cc(O)c(C2=NN(c3ccc(S(N)(=O)=O)cc3)C(c3ccccc3Cl)C2)cc1Cl` (stereo not given) as the compound, how does the growth read?
A: -30.2% (active)

Q: How did the growth turn out when `CS(=O)CC1=NC(=N)N=C1CS(C)=O` (stereo not given) was run?
A: 91.2% (inactive)

Q: How did the growth turn out when `COc1ccc(OC)c(Nc2nc3nonc3nc2Nc2cc(OC)ccc2OC)c1` was run?
A: 103% (inactive)

Q: `CCOP(=O)(NC(c1ccccc1)c1ccccc1)OCC` was tested. Which growth did it give?
A: 101% (inactive)

Q: `Cn1cc(-c2csc(-c3cn(C)c4ncccc34)n2)c2cc(Br)cnc21` was tested. Which growth did it give?
A: 83.1% (inactive)

Q: Which growth does the source give for `CC1(C)N=C(N)N=C(N)N1c1ccc(Cl)cc1` here?
A: 51.6% (inactive)

Q: Which growth does the source give for `CCOC(=O)c1c(NS(=O)(=O)c2ccc(C)cc2)sc2c1CCC1(C2)OCCO1` here?
A: 88.5% (inactive)

Q: Which growth does the source give for `c1ccc(-c2nc3sc(-c4ccccc4)cn3n2)cc1` here?
A: 78.8% (inactive)

Q: `CCC1NC(=O)c2cc(S(N)(=O)=O)c(Cl)cc2N1` (stereo not given) was tested. Which growth did it give?
A: 120% (inactive)

Q: For `O=C(Nc1ccccc1)Nc1ncnc2c1ncn2-c1ccccc1`, which growth is on record?
A: 100% (inactive)

Q: `CCSc1cnnc2ccccc12` was tested. Which growth did it give?
A: 91.5% (inactive)

Q: Which growth does the source give for `COc1cc(-c2nc(-c3nnc(-c4ccccc4Cl)o3)c3ccccn23)cc(OC)c1OC` here?
A: 67.1% (inactive)

Q: With `CC(C)=CCCC(C)C1=C(O)C(=O)C(C)=CC1=O` (stereo not given) as the compound, how does the growth read?
A: -47.1% (active)

Q: For `CC(C)[C@H]1COC(=O)N1[C@@H]1C(=O)N([C@@H](CCC(=O)N2CCN(C3CCCC3)CC2)C(=O)N[C@@H]2CCCc3ccccc32)[C@@H]1/C=C/c1cccc(Cl)c1`, which growth is on record?
A: 5.13% (active)

Q: Which growth does the source give for `CC[C@@H](C(=O)[C@@H](C)[C@@H](O)[C@H](C)[C@@H]1O[C@@H]([C@@H](CC)C(=O)N(CC)CC)CC[C@@H]1C)C1O[C@]2(C=CC(=O)[C@]3(CC[C@@](C)([C@H]4CC[C@](O)(CC)[C@H](C)O4)O3)O2)[C@H](C)C[C@@H]1C` (stereo not given in full) here?
A: -36.4% (active)

Q: How did the growth turn out when `COc1ccc(Cc2cnc(N)nc2N)cc1OC` was run?
A: 95.2% (inactive)

Q: How did the growth turn out when `CCSc1nnc(NC(=O)Cc2ccc(Cl)cc2)s1` was run?
A: 96.8% (inactive)

Q: With `COc1ccc(C(=NN=C(N)N)c2ccc(OC)cc2)cc1` as the compound, how does the growth read?
A: 15.5% (inactive)

Q: With `O=C1/C(=C/c2ccc(F)cc2)CN(C(=O)C(Cl)Cl)C/C1=C\c1ccc(F)cc1` as the compound, how does the growth read?
A: -34% (active)

Q: With `C=C(C)[C@@H]1CC[C@]2(C)[C@H](CC[C@@H]3[C@@H]([C@@](C)(O)CCC=C(C)C)CC[C@]32C)[C@@]1(C)CCC(=O)O` as the compound, how does the growth read?
A: -24.1% [100 µM] (active)

Q: How did the growth turn out when `c1ccc2c(N=NSc3ncnc4nc[nH]c34)c3ccccc3nc2c1` was run?
A: -5.76% (active)

Q: For `CCc1ccccc1C(=O)N(CC)CC`, which growth is on record?
A: 95.1% (inactive)

Q: For `CC(/C=C/c1ccccc1)=N/NC(=O)c1ccncc1`, which growth is on record?
A: 92.2% (inactive)

Q: With `Cc1cc2c(-c3nc4ccccn4c3NC34CC5CC(CC(C5)C3)C4)c(O)c(O)cc2c(O)c1-c1c(C)cc2c(-c3nc4ccccn4c3NC34CC5CC(CC(C5)C3)C4)c(O)c(O)cc2c1O` as the compound, how does the growth read?
A: 5.04% (active)

Q: How did the growth turn out when `COC(=O)CC[C@@H]1O[C@@H](c2ccc(F)cc2)[C@@H](O)[C@H]1O` was run?
A: 113% (inactive)

Q: For `O=C(Nc1cccnc1Nc1ccc(Cl)cc1)c1cn(Cc2cccc(Oc3ccccc3)c2)nn1`, which growth is on record?
A: 12.9% (inactive)

Q: For `COc1cc(C(=O)/C=C/c2cc(-c3cc(OC)c(OC)c(OC)c3)n[nH]2)cc(OC)c1OC`, which growth is on record?
A: 0.291% (active)

Q: How did the growth turn out when `CCN(CC)C(=O)CCCCCn1c2ccccc2c2c3c(c4c5ccccc5[nH]c4c21)C(=O)N(O)C3=O` was run?
A: 21.8% (inactive)

Q: With `COCCn1cc(-c2nc(-c3cn(CCOC)c4ncccc34)cs2)c2ccccc21` as the compound, how does the growth read?
A: 114% (inactive)

Q: For `O=c1oc2ccc(Cl)cc2cc1-c1cs/c(=N/N=C\c2ccc(Cl)cc2)n1/N=C/c1ccc(Cl)cc1`, which growth is on record?
A: 95.1% (inactive)

Q: With `CNc1ccc(Nc2cccc(C)c2)c2c1C(=O)c1ccccc1C2=O` as the compound, how does the growth read?
A: 80.6% (inactive)

Q: With `O=c1oc2ccc(-c3ccc(F)cc3F)cc2c(=O)n1-c1cccc(C(F)(F)F)c1` as the compound, how does the growth read?
A: -33.3% (active)

Q: With `COc1ccc(-c2nc3sccn3c2-c2ccnc(NCCCNS(=O)(=O)c3ccc(F)cc3)n2)cc1` as the compound, how does the growth read?
A: -3.74% (active)

Q: With `N#Cc1c(-c2ccc(Cl)cc2)n(O)c2ccccc12` as the compound, how does the growth read?
A: -0.349% (active)

Q: With `Cc1nn(-c2ccccc2)c2nc(N)c(C3=NCCO3)nc12` as the compound, how does the growth read?
A: 102% (inactive)

Q: With `NC(CCC(=O)NC(CS)C(=O)NCC(=O)O)C(=O)O` (stereo not given) as the compound, how does the growth read?
A: 73.1% (inactive)

Q: `Cc1ccc(C(=O)Nc2ccc(CN3CCN(C)CC3)c(C(F)(F)F)c2)cc1C#Cc1cnc(N)c2ccccc12` was tested. Which growth did it give?
A: -37.9% (active)

Q: Which growth does the source give for `NC(=O)c1cccc(-c2ccc(S(=O)(=O)Nc3ccc4c(c3)N(C(=O)C3CC3)CCC4)cc2)c1` here?
A: 1.43% (active)

Q: `Cc1ccc(C(=O)COc2cccc(/C=C3\Oc4ccccc4C3=O)c2)cc1` was tested. Which growth did it give?
A: 78.7% (inactive)

Q: `C=C(C)[C@H]1CC/C(C)=C/CC[C@]2(C)O[C@H]2CC/C(C=O)=C\C1O` (stereo not given in full) was tested. Which growth did it give?
A: 253% (inactive)
